Consider nine compounds from PubChem BioAssay.

Calls of active or inactive are those of the source. Unless noted, how the calls were made is not given here.

Assay [1] is described as follows: HepG2 liver cancer cell viability effects, profiling panel, resazurin fluorescence, 24 h, PK04 Diversity Set (AID 1172). As to conditions: higher = more signal.
A short description of assay [2]: basal S. cerevisiae growth modulation, no modifier, primary screen, OD600, strain BY4716, 24 h, basal condition (AID 1173). As to conditions: OD600, 24 h, higher = more signal, called active from +8 up or from −8 down.
Assay [3] can be described thus: MM1S myeloma cell viability, profiling panel, resazurin fluorescence, basal, 24 h, PK04 Diversity Set (AID 1174).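 Further: MM1S multiple myeloma cell line.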 To be noted: higher = more signal, called active from +8 up or from −8 down. Background: Alamar Blue is a resazurin reagent that responds to reducing activity.
Assay [4] addresses Dihydroorotate dehydrogenase (quinone), mitochondrial (Plasmodium falciparum (isolate 3D7)) (UniProt Q08210). The assay is described as follows: PfDHODH enzyme inhibitors, primary screen, biochemical, C-terminal His tag, absorbance 600 nm (AID 1175).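 Further: recombinant parasite enzyme with a five histidine tag at its C terminus.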 To be noted: DCIP absorbance 600 nm, higher = more signal, called active from +8 up or from −8 down.
The nature of assay [5]: S. cerevisiae RM11-1a growth modifiers, primary screen, strain RM11-1a, OD600, basal, 24 h (AID 1177).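 Further: cultures grown under basal conditions with no added stressor.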 To be noted: OD600, 24 h, higher = more signal, called active from +8 up or from −8 down.
Assay [6] is described as follows: E. coli acrAB mutant growth effects, primary screen, E. coli filamentation inducers, strain DRC39, OD650, 24 h (AID 1178).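 Further: growth measured as culture turbidity by optical density at 650 nm.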 To be noted: higher = more signal, called active from +8 up or from −8 down.
Assay [7] in a line: E. coli acrAB mutant growth effects, primary screen, E. coli filamentation inducers, strain DRC39, OD650, 48 h (AID 1179).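 Further: screen aims at cell division blockers that make cells filament.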 To be noted: E. coli DRC39 delta-acrAB growth, higher = more signal, called active from +8 up or from −8 down.
A short description of assay [8]: RPMI8226 myeloma cell viability, profiling panel, resazurin fluorescence, basal, 24 h, PK04 Diversity Set (AID 1180).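 Further: RPMI8826 multiple myeloma cell line at 5000 cells per well.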 As to conditions: higher = more signal.
The target in assay [9] is E3 ubiquitin-protein ligase XIAP (Homo sapiens) (UniProt P98170). Description: XIAP binders, primary screen, biophysical, small-molecule microarray, fluorescence 635 nm (AID 1181).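 Further: score merges 667 nm emission and signal to noise over triplicate slides.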 To be noted: small-molecule microarray binding, higher = more signal.
In assay [10] the test system is XIP peptide (Xip251-270) binding. Description: small-molecule binders of XIP peptide, primary screen, biochemical, small-molecule microarray, fluorescence 635/667 nm, 0.1 µg/mL protein (AID 1182). As to conditions: fluorescent protein binding, 635 nm, higher = more signal, called active from +8 up or from −8 down.
In the next assay the test system is XIP peptide (Xip251-270). Description: small-molecule binders of XIP peptide, primary screen, biochemical, small-molecule microarray, fluorescence 635/667 nm, 0.5 µg/mL protein (AID 1183). To be noted: small-molecule microarray binding, fluorescence 635 nm; higher = more signal.
The nature of assay [11]: Plasmodium falciparum growth inhibition, primary screen, strain 3D7, DAPI fluorescence, 100 nL (AID 1184).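 Further: parasites grown inside human red blood cells in medium with human serum.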 As to conditions: P. falciparum 3D7 growth, 3 d, higher = more signal.
Assay [12] has as its target Homeobox protein Hox-A13 (Mus musculus) (UniProt Q62424). The assay is described as follows: inhibitors of HoxA13-DNA binding, primary screen, biochemical, fluorescence polarization, labeled oligonucleotide (AID 1185). As to conditions: 15 min, higher = more signal, called active from +8 up or from −8 down. (In general: Polarisation of emitted light reports the rotation of a fluorescent probe.)

Assay [13] is described as follows: inhibitors of hydroxyurea-induced Chk1 phosphorylation, primary screen, imaging, HeLa, phospho-Chk1 antibody, percent positive cells (AID 1186). To be noted: hydroxyurea-induced phospho-Chk1 immunofluorescence imaging, higher = more signal.
Assay [14] in a line: inhibitors of hydroxyurea-induced Chk1 phosphorylation, primary screen, imaging, HeLa, phospho-Chk1 nuclear intensity (AID 1187). To be noted: hydroxyurea-induced phospho-Chk1 immunofluorescence imaging, higher = more signal.

Sequence of Dihydroorotate dehydrogenase (quinone), mitochondrial (Plasmodium falciparum (isolate 3D7)) (Q08210 whole entry, looked up): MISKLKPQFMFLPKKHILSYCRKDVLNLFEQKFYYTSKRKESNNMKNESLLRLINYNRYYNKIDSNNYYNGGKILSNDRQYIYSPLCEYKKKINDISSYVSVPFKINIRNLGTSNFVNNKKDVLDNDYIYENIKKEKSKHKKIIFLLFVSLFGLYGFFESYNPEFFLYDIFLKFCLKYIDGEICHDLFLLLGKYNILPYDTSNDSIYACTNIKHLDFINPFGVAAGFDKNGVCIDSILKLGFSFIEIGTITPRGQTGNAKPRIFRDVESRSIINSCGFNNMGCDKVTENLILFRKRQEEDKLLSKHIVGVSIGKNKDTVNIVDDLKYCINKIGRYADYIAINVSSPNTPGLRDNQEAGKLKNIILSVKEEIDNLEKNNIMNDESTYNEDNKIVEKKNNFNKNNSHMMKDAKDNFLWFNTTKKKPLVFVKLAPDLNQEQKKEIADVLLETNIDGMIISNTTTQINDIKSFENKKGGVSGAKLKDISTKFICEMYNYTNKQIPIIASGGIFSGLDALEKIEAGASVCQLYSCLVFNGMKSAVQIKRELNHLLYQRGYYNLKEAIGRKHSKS
Sequence of Homeobox protein Hox-A13 (Mus musculus) (Q62424 whole entry, looked up): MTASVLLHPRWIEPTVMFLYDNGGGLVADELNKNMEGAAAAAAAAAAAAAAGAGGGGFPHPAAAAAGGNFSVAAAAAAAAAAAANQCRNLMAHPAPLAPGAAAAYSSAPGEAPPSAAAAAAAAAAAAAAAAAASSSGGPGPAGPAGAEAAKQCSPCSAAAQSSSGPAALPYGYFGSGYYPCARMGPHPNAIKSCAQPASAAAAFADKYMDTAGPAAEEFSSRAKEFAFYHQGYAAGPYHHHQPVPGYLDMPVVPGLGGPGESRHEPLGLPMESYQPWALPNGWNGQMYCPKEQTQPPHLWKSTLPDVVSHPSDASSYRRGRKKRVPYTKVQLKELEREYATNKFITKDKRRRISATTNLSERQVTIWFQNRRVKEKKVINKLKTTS
Sequence of E3 ubiquitin-protein ligase XIAP (Homo sapiens) (P98170 whole entry, looked up): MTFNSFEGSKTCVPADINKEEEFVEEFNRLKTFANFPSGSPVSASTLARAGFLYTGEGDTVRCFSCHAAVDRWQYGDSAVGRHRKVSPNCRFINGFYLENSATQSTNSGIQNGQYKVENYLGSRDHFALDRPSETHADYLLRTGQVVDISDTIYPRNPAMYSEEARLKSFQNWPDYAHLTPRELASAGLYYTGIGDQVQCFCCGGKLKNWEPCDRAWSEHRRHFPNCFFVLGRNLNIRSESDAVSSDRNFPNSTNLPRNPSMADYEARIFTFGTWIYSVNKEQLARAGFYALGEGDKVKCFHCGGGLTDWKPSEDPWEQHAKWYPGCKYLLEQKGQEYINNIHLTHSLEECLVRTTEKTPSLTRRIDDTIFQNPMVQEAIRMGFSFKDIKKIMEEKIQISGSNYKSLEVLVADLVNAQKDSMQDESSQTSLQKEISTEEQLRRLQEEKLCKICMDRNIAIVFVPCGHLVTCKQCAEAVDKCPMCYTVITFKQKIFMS

Consider `CO[C@@H]1COC(=O)[C@@H]2CCCN2C(=O)CC=C[C@@H](C)[C@H](OC)COC(=O)[C@@H]2CCCN2C(=O)CC=C[C@H]1C`, for which the z-score in assay [1] is 0.929; in assay [2], -1.45 (inactive); in assay [3], 1.31 (inactive); in assay [5], -0.553 (inactive); in assay [6] it was 1.65 (inactive); in assay [7] it was 0.987 (inactive). Moreover, the z-score is 0.0475 in [8], 0.583 in assay [11] and -0.507 (inactive) in assay [12]. Also, the composite z-score was 0.319 (inactive) in assay [4], -0.02 in assay [9], 0.284 (inactive) in [10] and 0.352 with XIP peptide (Xip251-270).
On to `CC(=O)NCCCC[C@@H]1NC(=O)[C@@H]2C[C@H](C(=O)NCCCCCCN(C)C)[C@H](c3ccc(O)cc3)N2C1=O`, for which the z-score is 0.478 in assay [1]; -0.574 (inactive) in assay [2]; 1.12 (inactive) in [3]; 0.662 (inactive) in assay [5]; 0.325 (inactive) in assay [6]; 0.249 (inactive) in assay [7]. Also, the z-score was 0.912 in assay [8]; -0.289 in assay [11]; -0.0113 (inactive) in assay [12]; 0.313 (inactive) in [13]; 0.54 (inactive) in assay [14]. The composite z-score in [4] is 0.266 (inactive); in assay [9] it was 0.103; in [10], 1.9 (inactive); in the assay on XIP peptide (Xip251-270) it was 0.852.
For the compound `C=C[C@H](OC)[C@@H](OC(=O)Nc1ccc(SC)cc1)c1ccc(OC)c(O)c1`, the z-score in [1] is 1.06; in [2] it was -1.14 (inactive); in assay [3], 0.7 (inactive); in assay [5], -1.55 (inactive); in assay [6], 1.51 (inactive); in assay [7], 1.93 (inactive). In addition, the z-score in assay [8] is 0.933; in assay [11] it was -0.549; in assay [12] it was -2.82 (inactive); in assay [13], -0.439 (inactive); in assay [14], 0.136 (inactive). The composite z-score in assay [4] was -0.768 (inactive); in assay [9], -0.0773; in assay [10] it was 0.241 (inactive); in the assay on XIP peptide (Xip251-270) it was 0.0001.
With `CO[C@H]1O[C@H](CO)[C@@H](OC(=O)CCc2ccccc2)[C@@H]2OC(=O)[C@H](Cc3cccc(Br)c3)C/C=C/C[C@@H](Cc3cccc(Br)c3)C(=O)O[C@@H]12`, the z-score in assay [1] is 1.13; in [2], -3.87 (inactive); in assay [3] it was 1.5 (inactive); in [5] it was -4.01 (inactive); in assay [6], 1.41 (inactive); in assay [7], 1.14 (inactive). Moreover, the z-score in assay [8] is 1.45; in [11] it was -1.84; in assay [12], -2.42 (inactive); in [13], -0.962 (inactive); in [14], -1.1 (inactive). Besides, the composite z-score was -0.578 (inactive) in assay [4], 0.0356 in assay [9], 0.0304 (inactive) in assay [10] and -0.107 with XIP peptide (Xip251-270).
For the compound `C=CCNC(=O)[C@H]1[C@@H]2C(=O)O[C@@H](c3ccccc3)[C@@H](c3ccccc3)N2[C@@H](c2ccc(O)cc2)[C@]12C(=O)Nc1ccc(C#CCNC(N)=O)cc12`, the z-score in [1] was 0.435; in assay [2] it was -0.558 (inactive); in assay [3], 0.476 (inactive); in [5], -0.381 (inactive); in [6], 0.574 (inactive); in [7], 0.771 (inactive). Moreover, the z-score is 0.917 in assay [8]; -0.491 in assay [11]; -2.56 (inactive) in assay [12]; 0.191 (inactive) in assay [13]; 0.424 (inactive) in assay [14]. Besides, the composite z-score is -0.438 (inactive) in assay [4], 0.0223 in [9], 0.342 (inactive) in assay [10] and 0.0866 in the assay with XIP peptide (Xip251-270).
For the compound `COCCOC(=O)N1C(=O)[C@@]2(c3cc(C#CC4(O)CCCCCC4)ccc31)[C@H](C(=O)N1CCCCCCC1)[C@H]1C(=O)O[C@H](c3ccccc3)[C@H](c3ccccc3)N1[C@@H]2c1ccc(O)cc1`, the z-score in assay [1] is 0.1; in [2], -0.975 (inactive); in assay [3], 1.57 (inactive); in assay [5], 0.322 (inactive); in assay [6] it was 0.286 (inactive); in assay [7], 0.264 (inactive). For the same compound, the z-score in assay [8] is 0.868; in assay [11], -2.19; in assay [12] it was 3.51 (inactive); in assay [13], -0.169 (inactive); in assay [14], 0.085 (inactive). Moreover, the composite z-score is 0.0505 (inactive) in assay [4], 0.154 in assay [9], 0.888 (inactive) in assay [10] and 0.683 with XIP peptide (Xip251-270).
Consider `C/C(=N\O)C(=O)NCCCCCNC(=O)OCc1ccccc1`, for which the z-score in [1] is 1.09; in assay [2], -2.13 (inactive); in assay [3] it was -0.158 (inactive); in assay [5], -0.608 (inactive); in assay [6] it was 2.59 (inactive); in [7], 1.43 (inactive). For the same compound, the z-score in [8] is 0.73; in assay [11] it was 0.574; in assay [12], -0.408 (inactive); in assay [13] it was -0.103 (inactive); in assay [14], -0.394 (inactive). In addition, the composite z-score in assay [4] is -0.4 (inactive); in [9], -0.258; in [10], 0.759 (inactive); in the assay on XIP peptide (Xip251-270), 0.58.
For `COc1ccc([Si](C)(C)[C@H]2[C@H](CCO)O[C@@]3(C(=O)N(Cc4ccc(N5CCCCC5=O)cc4)c4ccccc43)[C@@H]2C)cc1`, the z-score was -1.69 in [1]; -1.07 (inactive) in [2]; -7.58 (inactive) in assay [3]; 2 (inactive) in assay [5]; 2.18 (inactive) in [6]; -0.0822 (inactive) in assay [7]. Further, the z-score in [8] was -2.73; in [11], -1.39; in assay [12], -4.54 (inactive); in assay [13] it was -0.688 (inactive); in assay [14], -0.167 (inactive). Moreover, the composite z-score was -5.37 (inactive) in [4], 0.0223 in assay [9], 0.125 (inactive) in [10] and 0.81 in the assay with XIP peptide (Xip251-270).
Take `COc1cc2c(cc1OC)CN(C(=O)[C@@H]1[C@H]3C(=O)O[C@H](c4ccccc4)[C@H](c4ccccc4)N3[C@H](c3ccccc3OCCO)[C@@]13C(=O)Nc1ccccc13)CC2`: the z-score in assay [1] is 0.193; in assay [2] it was 1.34 (inactive); in assay [3] it was 0.255 (inactive); in assay [5], 3.1 (inactive); in [6], 0.392 (inactive); in [7] it was 0.952 (inactive). Also, the z-score was 0.105 in [8]; -2.18 in assay [11]; 0.829 (inactive) in [12]; 0.306 (inactive) in assay [13]; 0.876 (inactive) in assay [14]. The composite z-score was -0.495 (inactive) in assay [4], -0.127 in assay [9], 1.79 (inactive) in [10] and 0.829 with XIP peptide (Xip251-270).
